Our source for the growth inhibition values is PubChem BioAssay (NCI).

Molecules are shown by their SMILES. This is part of a sample that, as a whole, favours compounds with a hit. Of some 79,000 tested, about 15% had one in any assay. Activity calls are given as the source filed them. Cut-off read from the data, not from the text of the source: active = growth inhibition above about 70%; inactive = the rest.

A short description of this assay: NCI Yeast Anticancer Drug Screen. Data for the bub3 strain (AID 167). The following applies: S. cerevisiae bub3 mutant strain, at 50.0 µM, active compounds read high. The gist of the method:
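Whole-cell yeast assay. The mutant strain was incubated with compounds, and growth inhibition was determined by comparison with vehicle-treated cells.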
Regarding `CC(=O)OCCOCCCl`, the growth inhibition was 19.2% (inactive). Next, `Cc1ccc(Sc2ccc3ccccc3c2)nc1`: 5.05% (inactive); `CC(C)=C1C2CCC1[C@H](COS(C)(=O)=O)[C@@H]2COS(C)(=O)=O`: 11.1% (inactive); `N[C@@H]1CCCC[C@H]1O`: -5.9% (inactive). Take `CCC1=CCN2CCC34c5cc(C6(C(=O)OC)CC7CC(CC)CN(CCc8c6[nH]c6ccccc86)C7)c(OC)cc5N(C)C3C(O)(C(=O)OC)C(OC(C)=O)C1C24` (configuration not stated): the growth inhibition is -1.55% (inactive). As to `COC(=O)C1(CC(=O)c2ccc(F)cc2)NC(=S)NC(=O)C1C#N` (configuration not stated), the growth inhibition is -34% (inactive). For `Cn1c(=O)c2c(nc(Br)n2CC(=O)c2ccc([N+](=O)[O-])cc2)n(C)c1=O` the value was 0.55% (inactive); for `CC(=O)NC(C)c1ccc2ccccc2c1` (configuration not stated), -8.5% (inactive); for `O=C(NNC(=O)c1cccc(F)c1)c1cccc(F)c1`, -6.4% (inactive).

As to `CCOC(=O)C1=C(O)c2c(OC)ccc(OC)c2C(=O)C1=O`, the growth inhibition is -16% (inactive). For `NC(CSCC(=O)O)C(=O)O` (configuration not stated) the value was 16.1% (inactive). Next, `Clc1c(Cl)c(Cl)c(CSCc2c(Cl)c(Cl)c(Cl)c(Cl)c2Cl)c(Cl)c1Cl`: 2.1% (inactive). For `CCCCCCCNc1ccc(C(=O)OCC)cc1` the value was 7.3% (inactive); for `Oc1c(Cl)cc(N=Cc2ccc(N(CCCCl)CCCCl)cc2)cc1Cl`, -13.6% (inactive); for `COc1ccc2c3ccc4c(c3n(C)c2c1)C(=O)c1ccccc1C4=O`, -22.8% (inactive). With `Cc1ccsc1/C=N/Nc1ncccn1`, the growth inhibition was 13.9% (inactive). Next, `O=C1Nc2ccccc2C1=O`: -12.3% (inactive).
